CHO-K1 Ca ag = counter-screen for M1 agonists: effect in parental CHO-K1 cells. AID 602248, 2012. activation, % at 3 µM. Fluo-8 calcium fluorescence; scaled to maximal ATP response, vehicle zero. 360,000 tested, 0.48% active; in the data active = activation above about 15%;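 note: untransfected CHO-K1 host cells lacking M1 receptor as counterscreen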
CHO-K1 Ca antag = counter-screen for M1 antagonists: effect in parental CHO-K1 cells; ATP-induced calcium, Fluo-8 fluorescence; 360,000 tested, 0.6% active; inhibition, % at 3 µM;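 active = inhibition above a per-plate cutoff, the plate's mean sample inhibition plus 3 SD, cut at about 24% in these data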;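 note: 0% = DMSO plus EC80 ATP and 100% = DMSO alone without ATP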
M1 antag = human M1 muscarinic receptor antagonists, primary screen, CHO-K1 cells, Fluo-8 calcium fluorescence, 1536-well; 360,000 tested, 1.3% active; inhibition, % at 3 µM; CHO-K1 hM1, ACh EC80 antagonist; AID 588852, 2011;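 active = percent inhibition above its own plate's cutoff, namely the mean of that plate's compound wells plus 3 SD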;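 note: peak over basal fluorescence ratio during 140 s after agonist addition; 0% = ACh EC80 plus DMSO and 100% = DMSO alone without agonist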
Target sequence (P11229 whole entry, looked up): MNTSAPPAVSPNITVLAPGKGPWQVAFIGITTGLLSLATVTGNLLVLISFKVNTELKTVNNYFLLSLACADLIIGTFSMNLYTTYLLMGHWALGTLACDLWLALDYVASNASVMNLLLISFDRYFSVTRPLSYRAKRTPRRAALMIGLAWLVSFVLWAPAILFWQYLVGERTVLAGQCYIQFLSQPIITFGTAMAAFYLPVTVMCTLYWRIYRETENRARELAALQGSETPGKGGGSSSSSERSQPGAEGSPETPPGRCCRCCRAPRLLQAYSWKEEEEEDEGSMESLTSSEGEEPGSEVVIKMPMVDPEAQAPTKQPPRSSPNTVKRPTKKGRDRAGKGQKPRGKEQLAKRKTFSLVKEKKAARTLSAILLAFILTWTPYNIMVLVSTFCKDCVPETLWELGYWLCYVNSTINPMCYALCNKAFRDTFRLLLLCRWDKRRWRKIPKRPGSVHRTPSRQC
CHRM1 PAM = human M1 muscarinic receptor positive allosteric modulators, primary screen, CHO-K1 cells, Fluo-8 calcium fluorescence, 1536-well | 360,000 tested, 0.088% active | CHO-K1 hM1, ACh EC20; 0% = ACh EC20, 100% = maximal ACh | Muscarinic acetylcholine receptor M1 (Homo sapiens), P11229 | activation, % at 3 µM | AID 588819, 2011; in the data active = activation above about 19%, passing the limit was not always enough
M1 ag = human M1 muscarinic receptor agonists, primary screen, Fluo-8 calcium fluorescence, CHO-K1 cells, HTS. 360,000 tested, 0.33% active. Muscarinic acetylcholine receptor M1 (Homo sapiens), P11229. AID 588814, 2011. CHO-K1 hM1, agonist mode; 0% DMSO, 100% acetylcholine EC100. activation, % at 3 µM;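 active = activation above the run's mean compound activation plus 3 SD, cut at about 16% in these data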;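 note: peak over basal fluorescence ratio within a 140 s kinetic read after compound addition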
M1 PAM parental = nonselective calcium activators in parental CHO-K1 cells, primary screen, counter-screen for M1 PAM project, cell-based, Fluo-8 calcium fluorescence, full deck, 1536-well | ATP EC20; 0% at ATP EC20, 100% at ATP max | activation, % at 3 µM | 360,000 tested, 0.02% active | AID 602247, 2012;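 active = activation above the run cutoff, the mean activation of all test compounds plus 3 SD, cut at about 40% in these data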;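 note: peak over basal fluorescence ratio in a 140 s read after ATP addition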
The depositor's hits bear a star; . = not tested or not shown; ! = repeats disagree. Only some compounds are listed: those with a hit (about 2.3% of all), similar ones and a draw of the others.

SMILES	CHO-K1 Ca ag	CHO-K1 Ca antag	M1 antag	CHRM1 PAM	M1 ag	M1 PAM parental
NCCCCCc1nnc(SCc2ccc(Cl)c(Cl)c2)o1	1.1	0.8	47.8*	-27.2	-6.5	13.2
Cc1ccccc1N(C(=O)c1snc(C(N)=O)c1N)C(C(=O)NCc1ccccc1)c1ccc(O)cc1 (stereo unspecified)	7.8	7.7	10.2	-1.4	2.4	-9.2
COCCOC1CCN(C(=O)c2cc(COc3ccc(F)cc3F)on2)CC1	1.1	-0.6	-3.4	3.9	-2.9	2.3
Cc1nc2c(nnn2Cc2ccccc2Cl)c(=O)[nH]1	0.4	-2.7	-9.1	5.4	-3.3	11.9
CN(C)CC(O)COC(c1ccccc1)c1ccccc1 (stereo unspecified)	1.0	-4.1	39.3*	-34.3	-9.7	11.5
CCN=C1SC(CC(=O)Nc2ccc(C(F)(F)F)cc2)C(=O)N1CC (stereo unspecified)	10.2	17.0	33.2*	-23.1	-0.7	-4.9
CCCc1c(-c2ccc(Cl)cc2)ncn1Cc1ccccc1OC	15.6*	2.6	.	.	.	8.8
CCOC(=O)N1CCN(Cc2nc3cc(NC(=O)c4cccs4)ccc3n2C)CC1	1.1	-1.0	25.8*	-15.9	-6.4	-1.5
CC(=O)C1=CCC(c2ccccc2Cl)N(S(=O)(=O)c2ccc(C)cc2)C1 (stereo unspecified)	1.7	-1.6	3.4	-0.2	-9.5	15.9
COc1cc(/C=C2\S/C(=N/S(=O)(=O)c3ccc(C)cc3)NC2=O)c([N+](=O)[O-])cc1OC	1.5	0.7	-4.4	6.5	1.4	8.8
Cc1c(NC(=S)NC(=O)c2ccc(Cl)cc2)c(=O)n(-c2ccccc2)n1C	5.7	-2.4	20.0	-8.2	-3.2	14.3
Cc1cc(NC(=O)Nc2ccccc2F)ccc1Br	5.0	24.7*	11.5	-10.1	-3.1	-13.0
O=S(=O)(NC1CCCCC1N1CCCCC1)c1ccccc1 (stereo unspecified)	0.3	-12.7	-13.8	21.1	-6.8	3.6
CC1(C)CC(=O)C(C=Nc2ccccc2C(=O)O)=C(O)C1	-0.3	0.3	-4.5	9.4	-6.1	12.5
COc1ccc(CN(C)C(C)C(=O)Nc2ccc(S(=O)(=O)N3CCCCC3)cc2)c(OC)c1 (stereo unspecified)	0.1	-5.7	90.7*	-31.3	-7.0	-5.9
Cc1ccc(NC(=O)C2CCN(S(C)(=O)=O)CC2)cc1Cl	0.4	-12.5	-10.2	9.3	0.1	-5.0
CCOC(=O)C1CCCN(C(=O)c2sc3nc(-c4ccc(OC)cc4)cn3c2C)C1 (stereo unspecified)	0.2	-4.8	-0.9	-5.5	28.4*	15.5
CC(C)c1ccc(C(=O)NNC(=O)c2ccncc2)cc1	0.2	-9.1	-5.1	6.8	-3.0	22.9
OC(CN1CCCCCC1)CN(c1ccccc1)c1ccccc1 (stereo unspecified)	2.0	3.9	38.5*	-26.2	-8.2	13.1
Cc1ccc(S(=O)(=O)N2CCN(Cc3ccccc3)CC2)s1	0.0	-10.1	0.1	-2.8	-7.2	2.8
CCN(C(=O)C1CCCN1S(=O)(=O)c1ccc2c(c1)n(C)c(=O)c(=O)n2C)c1ccccc1 (stereo unspecified)	0.4	0.7	-6.6	-1.9	-7.3	0.7
N#CCCN(C(=O)COC(=O)c1ccc(CNS(=O)(=O)c2ccc(F)c(Cl)c2)cc1)c1ccc(F)cc1	5.8	1.1	78.6*	-27.4	-12.9	10.7
OC(CNCCNc1ncccc1C(F)(F)F)Cn1ccc2ccccc21 (stereo unspecified)	6.2	-15.4	0.2	-3.0	19.6*	21.8
O=C(c1cccc(F)c1F)N1CCCC1	0.4	4.4	0.0	1.8	-4.5	-1.6
O=S1(=O)CC(N2CCN(CCO)CC2)CN1C1CCCCC1 (stereo unspecified)	0.8	4.6	-11.0	12.5	-3.0	13.2
SMILES	CHO-K1 Ca ag	CHO-K1 Ca antag	M1 antag	CHRM1 PAM	M1 ag	M1 PAM parental
NC(=O)c1ncn([C@@H]2O[C@H](CNCc3cccc(OC4CCCC4)c3)[C@@H](O)[C@H]2O)n1	0.0	-1.3	-6.8	8.3	-1.6	14.5
CC(C)Cc1nnc(NC(=O)CCC(=O)N2CCN(c3ccccc3F)CC2)s1	-0.3	-5.3	1.8	-2.5	-6.3	-6.5
COc1ccc(S(=O)(=O)N2CCCC2C(=O)n2nc(C)cc2C)cc1 (stereo unspecified)	-0.5	30.1*	6.3	-7.1	-5.3	-14.7
CCOC(=O)c1cnc2ccc(OCC)cc2c1N1CCN(c2ccccc2OC)CC1	2.8	-0.7	34.2*	-12.2	-1.3	12.1
Cc1ccc(S(=O)(=O)NCCC(=O)Nc2cc(F)ccc2C)cc1C	0.7	5.7	21.5*	-9.9	-2.1	-14.1
Nc1c(Cl)ncnc1N/N=C/c1ccncc1	-0.6	25.7*	-9.0	8.2	-1.6	-20.0
CCOC(=O)c1cc2n(n1)C(C(F)(F)C(F)(F)F)CC(C)N2 (stereo unspecified)	-0.4	-2.1	-33.0	19.4	17.5*	12.1
CC(NC(=O)c1ccccc1NC(=O)CN1CCN(c2ccccc2O)CC1)c1ccccc1 (stereo unspecified)	4.4	-20.5	12.9	-5.4	2.2	20.8
CCOc1ccc2nc(NS(=O)(=O)c3ccc4c(c3)n(C)c(=O)n4C)sc2c1	0.1	25.9*	-3.2	7.1	-1.5	8.8
COc1cc(OC)cc(C(=O)n2cnnc2N)c1	0.2	-12.0	-6.2	12.1	-0.4	12.6
CN(C)c1ccc(/C=C(/NC(=O)c2ccccc2Cl)C(=O)NCCN2CCOCC2)cc1	6.7	8.0	4.9	4.8	8.6	14.0
CC1(C(=O)NC(=S)NNC(=O)c2ccncc2)CCCCC1	27.9*	4.8	2.0	-9.0	39.2*	0.8
Cc1ccccc1C(=O)OC1CCN(C)CC1	2.6	-3.0	35.4*	-20.5	-8.6	11.6
O=C(O)c1cccc(N2C(=O)CSC2c2ccccc2)c1 (stereo unspecified)	0.8	-11.5	-20.2	17.3	-3.5	2.8
O=C(NCc1ccco1)C(=O)NCC1OCCN1S(=O)(=O)c1ccc(F)cc1 (stereo unspecified)	0.4	4.8	13.6	-9.2	-3.9	0.7
O=C1CC(=C(c2ccccc2)c2ccccc2)C(=O)N1CCN1CCN(c2cccc(Cl)c2)CC1	0.6	-0.5	6.6	-1.0	-4.5	1.6
Cc1nnc(SCC(=O)c2cc(C)n(-c3c(C)n(C)n(-c4ccccc4)c3=O)c2C)s1	-0.7	-15.8	-15.9	-2.1	-8.2	4.0
O=C(C[C@H]1C/C=C\C[C@H](Cc2ccc(F)cc2)C(=O)O[C@@H](c2ccccc2)CNC1=O)N[C@H](CO)Cc1ccccc1	13.3	-2.8	8.6	2.1	36.8*	-0.5
